Results published in article PMC5700166.

target: T1, GST-Nv-NF-kB (Cys allele) (Nematostella vectensis, UniProt E5G601 2-411); experiment: protein-binding microarray (PBM); PBM: ~300 nM protein, 6 mM HEPES pH 7.8, 80 mM KCl, 0.5 mM EDTA, 0.5 mM EGTA, 6% glycerol, 35 ng/ul poly-dIdC, 1% milk, 1 h, room temperature; Ap Aiptasia and Nv Nematostella (sea anemones) / Co Capsaspora / Aq Amphimedon (sponge) / Dm Drosophila / Hu human; RHD is the Rel homology domain; high values mean tight binding; details: dsDNA, one strand shown
T1 sequence: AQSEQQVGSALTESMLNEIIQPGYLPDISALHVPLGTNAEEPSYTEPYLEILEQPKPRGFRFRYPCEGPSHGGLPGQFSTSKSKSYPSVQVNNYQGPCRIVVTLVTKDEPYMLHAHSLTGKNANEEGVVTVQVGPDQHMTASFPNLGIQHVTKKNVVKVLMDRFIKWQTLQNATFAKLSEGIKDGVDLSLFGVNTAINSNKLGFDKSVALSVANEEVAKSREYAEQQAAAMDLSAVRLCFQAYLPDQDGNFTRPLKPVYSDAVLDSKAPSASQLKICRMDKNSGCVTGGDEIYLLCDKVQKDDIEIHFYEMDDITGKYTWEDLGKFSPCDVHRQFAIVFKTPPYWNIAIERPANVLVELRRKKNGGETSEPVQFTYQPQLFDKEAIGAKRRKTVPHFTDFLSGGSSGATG

Sequence	binding signal [z-score]
CCGATTAACATCAAGAAACCCCCTGATGTTAATCGGGTCTTGATTCGCTTGACGCTGCTG	8.55
CCGATTAACATCAAGGGGGAAAATGATGTTAATCGGGTCTTGATTCGCTTGACGCTGCTG	6.58
CCGATTAACATCAAGGTATTCCCTGATGTTAATCGGGTCTTGATTCGCTTGACGCTGCTG	3.82
CCGATTAACATCAGGGAAACCCCTGATGTTAATCGGGTCTTGATTCGCTTGACGCTGCTG	11.4
CCGATTAACATCAGCCCGGGAAATGATGTTAATCGGGTCTTGATTCGCTTGACGCTGCTG	2.27
CCGATTAACATCAAACTACCCCCTGATGTTAATCGGGTCTTGATTCGCTTGACGCTGCTG	4.01
CCGATTAACATCAAGGGGGTTTATGATGTTAATCGGGTCTTGATTCGCTTGACGCTGCTG	6.46
CCGATTAACATCAAAAATCCCCGTGATGTTAATCGGGTCTTGATTCGCTTGACGCTGCTG	10.8
CCGATTAACATCAGAAATATCCCTGATGTTAATCGGGTCTTGATTCGCTTGACGCTGCTG	2.67
CCGATTAACATCAACGGATTCCCTGATGTTAATCGGGTCTTGATTCGCTTGACGCTGCTG	3.57
CCGATTAACATCAGGGGGAATTATGATGTTAATCGGGTCTTGATTCGCTTGACGCTGCTG	9.53
CCGATTAACATCAGGGGAACTTATGATGTTAATCGGGTCTTGATTCGCTTGACGCTGCTG	8.58
CCGATTAACATCAGGCATCCCCATGATGTTAATCGGGTCTTGATTCGCTTGACGCTGCTG	2.84
CCGATTAACATCAGATATTCCCATGATGTTAATCGGGTCTTGATTCGCTTGACGCTGCTG	3.21
CCGATTAACATCAAACACCCCCTTGATGTTAATCGGGTCTTGATTCGCTTGACGCTGCTG	5.25
CCGATTAACATCAGGGAATTTTATGATGTTAATCGGGTCTTGATTCGCTTGACGCTGCTG	9.33
CCGATTAACATCAAAAAATCCCCTGATGTTAATCGGGTCTTGATTCGCTTGACGCTGCTG	11.9
CCGATTAACATCAGGACTCCCCATGATGTTAATCGGGTCTTGATTCGCTTGACGCTGCTG	3.31
CCGATTAACATCAAAATTCCCGCTGATGTTAATCGGGTCTTGATTCGCTTGACGCTGCTG	5.99
CCGATTAACATCAATTTCCCACCTGATGTTAATCGGGTCTTGATTCGCTTGACGCTGCTG	3.38

Sequence	binding signal [z-score]
CCGATTAACATCAAAATTCCCACTGATGTTAATCGGGTCTTGATTCGCTTGACGCTGCTG	5.68
CCGATTAACATCACTGAAATCCCTGATGTTAATCGGGTCTTGATTCGCTTGACGCTGCTG	2.29
CCGATTAACATCACAGTTTCCCCTGATGTTAATCGGGTCTTGATTCGCTTGACGCTGCTG	7.28
CCGATTAACATCAGGGGAATGTATGATGTTAATCGGGTCTTGATTCGCTTGACGCTGCTG	7.74
CCGATTAACATCAGGGGGATCCATGATGTTAATCGGGTCTTGATTCGCTTGACGCTGCTG	5.12
CCGATTAACATCAAGGGAATGCCTGATGTTAATCGGGTCTTGATTCGCTTGACGCTGCTG	3.58
CCGATTAACATCACAAATTCCCCTGATGTTAATCGGGTCTTGATTCGCTTGACGCTGCTG	10.9
CCGATTAACATCAGGGTAAGTACTGATGTTAATCGGGTCTTGATTCGCTTGACGCTGCTG	3.05
CCGATTAACATCACAAACTCCCCTGATGTTAATCGGGTCTTGATTCGCTTGACGCTGCTG	5.84
CCGATTAACATCACCGTTTCCCCTGATGTTAATCGGGTCTTGATTCGCTTGACGCTGCTG	6.66
CCGATTAACATCAGGGGGTCCACTGATGTTAATCGGGTCTTGATTCGCTTGACGCTGCTG	2.44
CCGATTAACATCAGGGGTTTCTATGATGTTAATCGGGTCTTGATTCGCTTGACGCTGCTG	4.73
CCGATTAACATCAGGGGAAAACCTGATGTTAATCGGGTCTTGATTCGCTTGACGCTGCTG	10.6
CCGATTAACATCAGGGAAGTACCTGATGTTAATCGGGTCTTGATTCGCTTGACGCTGCTG	7.36
CCGATTAACATCAGATAATTCCCTGATGTTAATCGGGTCTTGATTCGCTTGACGCTGCTG	7.58
CCGATTAACATCAGGATTTCCCCTGATGTTAATCGGGTCTTGATTCGCTTGACGCTGCTG	11.1
CCGATTAACATCACAAAAACCCCTGATGTTAATCGGGTCTTGATTCGCTTGACGCTGCTG	7.23
CCGATTAACATCAGGGGAGTTTATGATGTTAATCGGGTCTTGATTCGCTTGACGCTGCTG	6.72
CCGATTAACATCAGGGGCCCCCCTGATGTTAATCGGGTCTTGATTCGCTTGACGCTGCTG	3.78
